Source: PubChem BioAssay (National Center for Advancing Translational Sciences (NCATS))
Compounds with a hit are over-represented: about 8.5% of the library has one in this group of screens.
Coupling enz = qHTS Assay for Inhibitors of Fructose-1,6-bisphosphate Aldolase from Giardia Lamblia: Coupling assay counterscreen. AID 2472, 2010. 290,000 compounds, 0.67% hits. coupling enzyme system counterscreen, AmpLite Red fluorescence. activity change, negative = inhibition, % at 58.2 µM, hits read low; in the data active = activity change below about -30%
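First, compound is pin-transferred into glyceraldehyde-3-phosphate coupling-enzyme reagent at 57.5 uM final and held 10 min at RT. Next, substrate, coupling system and AmpLite Red are added. After 20 min RT, fluorescence (525/598 nm) is read.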
GoLoco inh red = qHTS Assay for Inhibitors of RGS12 GoLoco Motif Activity (Red Fluorophore) | 230,000 compounds, 0.44% hits | Guanine nucleotide-binding protein G(i) subunit alpha-1 (Homo sapiens), P63096 | Potency, µM (series often up to 61.6 µM), for the others: at the highest dose activity, negative = inhibition, actives largely listed as inhibitors | Gai1:RGS12 GoLoco peptide FP, rhodamine, 10 min; active = well fitted inhibition curve with a large enough effect, not every such curve was filed as active; inactive = no such curve, though single readings can be large or run the other way; also: potency is read from the fitted curve at half-maximal effect; nearly all actives have a fitted effect of over 30% in size
Target sequence (P63096 whole entry, looked up): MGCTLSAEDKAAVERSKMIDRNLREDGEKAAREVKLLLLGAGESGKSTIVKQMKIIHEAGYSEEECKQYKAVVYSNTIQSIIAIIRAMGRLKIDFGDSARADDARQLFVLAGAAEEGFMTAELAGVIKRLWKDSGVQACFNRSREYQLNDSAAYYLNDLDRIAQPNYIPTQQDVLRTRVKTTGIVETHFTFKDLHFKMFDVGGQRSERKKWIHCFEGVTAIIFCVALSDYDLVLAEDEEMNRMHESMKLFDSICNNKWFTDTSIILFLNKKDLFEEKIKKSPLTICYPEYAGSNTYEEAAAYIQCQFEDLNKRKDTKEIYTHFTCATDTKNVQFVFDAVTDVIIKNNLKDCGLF
ALDH1A1 inh = qHTS Assay for Inhibitors of Aldehyde Dehydrogenase 1 (ALDH1A1); Aldehyde dehydrogenase 1A1 (Homo sapiens), P00352; Potency, µM (titrated, usually from 75.3 µM), for inactives: at the highest dose activity, negative = inhibition, most hits filed as inhibitors; AID 1030, 2008; 220,000 compounds, 7.3% hits; Purified ALDH1A1, NADH fluorescence, propionaldehyde substrate;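 also: potency is read from the fitted curve at half-maximal effect; plate controls were no enzyme wells and a reference inhibitor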
Sfp PPTase inh = qHTS Assay for Inhibitors of Bacillus subtilis Sfp phosphopantetheinyl transferase (PPTase); 310,000 compounds, 3.5% hits; AID 1490, 2009; Potency, µM, for the others: largest response in the series, negative = inhibition, actives largely listed as inhibitors; Biochemical Sfp PPTase activity, qHTS; active = well fitted curve in the direction sought with a large enough effect; inconclusive = small, poorly fitted or top-dose-only effect, or another doubt; inactive = no such curve, though single readings can be large; an effect the other way counts as inactive or inconclusive;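 also: the enzyme is Sfp with the accession as filed and its product quenches rhodamine fluorescence; potency is read from the fitted curve at half-maximal effect; 0% = enzyme reaction without inhibitor and -100% = no enzyme wells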
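With Hepes-Na pH 7.6 buffer containing 10 mM MgCl2, Sfp (15 nM) modified BHQ-2-YbbR (12.5 uM) using rhodamine-CoA (5 uM). Two reads 30 minutes apart at 525/598 nm yielded each well's rate.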
NPSR antagonist = qHTS Assay for Antagonists of the Neuropeptide S Receptor: cAMP Signal Transduction; Q6W5P4; CHO-NPSR cells, cAMP TR-FRET, antagonist mode; Potency, µM (top dose mostly 38.3 µM), for inactives: at the highest dose activity change, negative = inhibition, most hits filed as inhibitors; 220,000 compounds, 1% hits; AID 1461, 2008; active = well fitted curve in the direction sought with a large enough effect; inconclusive = small, poorly fitted or top-dose-only effect, or another doubt; inactive = no such curve, though single readings can be large; an effect the other way counts as inactive or inconclusive; also: potency is read from the fitted curve at half-maximal effect; nearly all actives have a fitted effect of over 50% in size
JMJD2E inh = qHTS Assay for Inhibitors of Human Jumonji Domain Containing 2E (JMJD2E); JMJD2E catalytic domain, FDH-coupled NADH fluorescence (FDH is formaldehyde dehydrogenase); Potency, µM (top dose mostly 57.1 µM), inactives show top-dose activity change, negative = inhibition, hits mostly inhibitors; 230,000 compounds, 1.6% hits; AID 2147, 2009;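 also: potency is read from the fitted curve at half-maximal effect; 0% = wells with enzyme and -100% = buffer wells without enzyme; nearly all actives have a fitted effect of over 50% in size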
Target sequence (B2RXH2 1-337 limits assumed): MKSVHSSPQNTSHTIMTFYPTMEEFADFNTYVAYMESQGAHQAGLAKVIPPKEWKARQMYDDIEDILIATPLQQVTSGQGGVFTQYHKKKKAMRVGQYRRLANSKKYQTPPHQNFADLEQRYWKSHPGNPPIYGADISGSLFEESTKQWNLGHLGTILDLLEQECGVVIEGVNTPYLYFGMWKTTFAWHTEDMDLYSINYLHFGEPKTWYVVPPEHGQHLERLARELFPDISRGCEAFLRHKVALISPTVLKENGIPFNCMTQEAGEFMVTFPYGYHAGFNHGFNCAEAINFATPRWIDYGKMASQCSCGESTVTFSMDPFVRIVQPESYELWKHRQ
Starred values were filed as active, the others as inactive; u = inconclusive; x = not tested or not shown; [ ] = remark or other dose. Unless noted, calls follow the shape of the dose curve; as a rule, active = well fitted inhibition curve with a large enough effect (not every such curve was filed as active); inconclusive = small, poorly fitted or top-dose-only effect, or another doubt; inactive = no such curve, though single readings can be large or run the other way. Unless noted, % is scaled to controls: 0 for no effect and ±100 for the full control effect.

SMILES | Coupling enz | GoLoco inh red | ALDH1A1 inh | Sfp PPTase inh | NPSR antagonist | JMJD2E inh
COc1cccc(C(C(=O)NC2CCCCC2)N(C(=O)c2csnn2)C2CC2)c1 (stereo not given) | 0.1 | x | x | 22.0% | x | x
COc1ccc(C(=O)NCC(=O)Nc2cccc(S(=O)(=O)NCc3ccco3)c2)cc1OC | -6.1 | 93.2% | 20µM* | -1.1% | -6.1% | -7.2%
O=C(CSc1ccc(-c2ccccn2)nn1)c1ccc([N+](=O)[O-])cc1 | 2.3 | 8.4% | 1µM* | 31.6µM* | -0.9% | -25.9%
Cc1ccccc1C(=O)O/N=C(\N)Cc1cccs1 | 0.8 | x | x | 10.5% | x | x
CCCCc1cc(=O)oc2cc(O)cc(O)c12 | 9.0 | 2.2% | u | -8.5% | 28.7% | u
Cc1ccc(/C=N/NC(=O)CSc2nnc(-c3ccccc3)n2-c2ccc(Cl)cc2)o1 | 8.5 | -8.6% | u | -27.6% | -11.3% | -3.6%
O=C(NCc1ccco1)C12CN(Cc3ccccc3)CC1C(c1ccc([N+](=O)[O-])cc1)=NO2 (stereo not given) | -0.9 | 6.0% | 3.98µM* | -27.5% | -29.1%[46.1 µM] | 1.6%
CCOC(=O)Cn1c(=O)c2c(nc3n2CC(C)CN3Cc2ccccc2)n(C)c1=O (stereo not given) | -8.5 | x | x | 17.0% | x | x
CC(C)CN(CC(C)C)c1nnc(NC(=O)Cn2c(=O)oc3ccccc32)s1 | 0.8 | 1.5% | 1.41µM* | 7.1% | u | -2.9%
CCN(CC)S(=O)(=O)c1ccc(NN)nc1 | -5.8 | 11.9% | -7.3% | 12.6µM* | 0.0% | u
CCOc1cc(C2C(C#N)=C(N)SC(N)=C2C#N)ccc1OCCN1CCOCC1 | -25.3 | 98.8% | 7.94µM* | -87.0% | -11.9%[46.1 µM] | -25.5%
OC1(c2ccc(F)cc2)CCN(Cc2nnnn2Cc2cccs2)CC1 | 2.1 | -3.1% | 4.47µM* | -8.6% | -25.7%[46.1 µM] | -3.6%
Nc1c(C(=O)N/N=C/c2ccc(Cl)cc2)cnn1-c1ccccc1 | -0.9 | 7.7% | x | 23.1% | 9.3% | -9.8%
CCOc1cc(C2C(C#N)=C(N)Oc3cc(N)ccc32)ccc1O (stereo not given) | 1.2 | x | x | -20.0% | x | x
c1ccc(N2CCN(Cc3ccsc3)CC2)nc1 | 1.1 | -1.3% | -7.9% | -12.6% | 0.5%[46.1 µM] | -9.5%
COCCN1CCn2c(nc3cc(NC(C)=O)ccc32)C1 | -1.4 | x | x | 8.6% | x | x
CN1CCN(c2oc(COc3ccc(-c4ccccc4)cc3)nc2C#N)CC1 | -1.1 | 11.1% | -14.0% | 31.6µM* | 0.3%[46.1 µM] | -15.5%
CCOC(=O)C1CCCN(S(=O)(=O)c2ccc(C)cc2)C1 (stereo not given) | -1.4 | -5.2% | 8.91µM* | -1.1% | -8.0%[46.1 µM] | -14.9%
COc1cccc(-n2c(=O)c3cc(OC)c(OC)cc3n(CC(=O)Nc3cc(C)[nH]n3)c2=O)c1 | 5.8 | -0.5% | u | 23.3% | 17.9% | u
Cc1ccc(NC(=O)CNc2ccc(N3CCOCC3)cc2)cc1S(=O)(=O)N(C)C | -1.0 | -4.2% | 10µM* | 23.8% | -3.8% | -3.0%
COc1ccc2c(c1)CC/C(=C\c1ccc(C)o1)C2=O | -16.3 | 5.7% | x | 44.7µM* | -6.5% | u
O=C(NCCCn1ccnc1)c1sc2cccc(F)c2c1Cl | 0.9 | 10.5% | 28.2µM* | 6.0% | -1.3%[46.1 µM] | -14.0%
Cn1c(=O)cnc2cnc(OCc3ccccc3)nc21 | 0.2 | -3.1% | u | 5.2% | x | x
O=C(N/N=C/c1cccc([N+](=O)[O-])c1O)c1cccs1 | 1.9 | 5.1% | -8.7% | 22.4% | -5.8% | 3.98µM*
CC(NC(=O)Nc1cccc([N+](=O)[O-])c1)(C(F)(F)F)C(F)(F)F | -0.5 | -3.6% | -5.0% | -3.6% | 0.2%[46.1 µM] | -0.8%
SMILES | Coupling enz | GoLoco inh red | ALDH1A1 inh | Sfp PPTase inh | NPSR antagonist | JMJD2E inh
COc1ccc(C2C=C3CN(C(=O)OC(C)(C)C)S(=O)(=O)C3CC2OC(=O)c2cccc(C)c2)cc1 (stereo not given) | -4.5 | x | x | 13.5% | x | x
CCc1ccc(NC(=O)CSc2nnnn2-c2cccnc2)cc1 | 0.4 | x | x | -3.1% | x | x
O=C1c2ccccc2C(=O)N1CCCC(=O)N1CCCc2ccccc21 | 4.4 | 22.0% | 14.1µM* | 4.6% | -8.3%[46.1 µM] | 3.0%
Cc1[nH]nc2c1C(c1ccsc1)C1=C(CC(C)(C)CC1=O)N2 (stereo not given) | -0.1 | -2.4% | u | 3.0% | -21.2% | u
Cc1nn(CC(=O)c2cccc(Cl)c2)c(C)c1[N+](=O)[O-] | 1.7 | 20.6% | 4.7% | 11.4% | -17.6% | -2.2%
COc1ccccc1N1CCN(/N=C/C=C\c2ccccc2[N+](=O)[O-])CC1 | -6.7 | -4.5% | u | -4.0% | -24.7% | u
Cc1onc(-c2ccccc2)c1-c1ccnn1S(=O)(=O)c1ccc(Cl)cc1 | -12.8 | 25.5% | 7.94µM* | 2.2% | u | -5.2%
CC1(C)OC1COc1c2ccoc2cc2oc(=O)ccc12 (stereo not given) | -0.7 | 15.3% | u | 9.5% | 6.7% | 31.6µM*
Cc1cc(C)cc(NC(=O)Nc2ccc3c(c2)CCC3)c1 | x | x | x | 17.7% | x | x
COc1cc(C2NC(=S)NC(c3ccccc3)=C2C(C)=O)cc(Br)c1OCC(N)=O (stereo not given) | -2.6 | 10.9% | 14.1µM* | -5.3% | -24.3% | -13.9%
O=c1oc2cc([N+](=O)[O-])ccc2nc1/C=C(O)/C=C/c1ccccc1 | 3.9 | 114.9% | x | 50.1µM* | -4.8% | 5.2%
COCCCNC(=O)C1=CCN(S(=O)(=O)c2ccc(C)cc2)CC1 | 3.9 | x | x | 8.5% | x | x
CCOc1ccc(NC(=O)CSc2nnc(C3CC3)n2C)cc1 | 2.5 | -2.7% | 5.6% | 8.3% | 22.7% | -4.1%
CC(=O)OCC(NC(=O)C(COCc1ccccc1)NC(=O)OC(C)(C)C)C1OC(n2cc(F)c(=O)[nH]c2=O)C(OC(C)=O)C1OC(C)=O (stereo not given) | 1.1 | x | x | 8.8% | x | x
O=C(c1ccccc1)N1CCN(c2ncnc3sc4c(c23)CCC4)CC1 | 13.1 | -16.2% | 1.26µM* | -10.9% | -21.3%[46.1 µM] | 0.3%
COc1ccc(S(=O)(=O)N2CCCCCC2)cc1C(=O)Nc1ccccn1 | x | x | x | 8.9% | x | x
CCOC(CNC(=O)c1ccc(N2CCc3ccccc32)c([N+](=O)[O-])c1)OCC | -7.5 | 2.9% | 10µM* | 3.3% | -13.9% | 3.6%
C=CCNC(=S)/N=c1/ccccn1CCC | 3.4 | -6.0% | x | 4.6% | 21.9% | -10.1%
CC(=O)Nc1ccc(NC(=O)C2CC(=O)N(Cc3ccccc3)C2)cc1 (stereo not given) | 5.8 | -2.5% | 3.55µM* | 15.6% | 13.2% | 2.7%
O=C1c2cccnc2C(Nc2ccccc2)N1Cc1ccco1 (stereo not given) | -4.7 | 2.7% | 22.4µM* | 50.1µM* | 6.1%[46.1 µM] | u
CC(CCc1ccccc1)NS(=O)(=O)c1ccccc1Cl (stereo not given) | 1.8 | x | x | -1.2% | x | x
CC(NC(=O)CN1CCN(c2ncccn2)CC1)c1ccc(F)cc1 (stereo not given) | -3.8 | -2.6% | 8.0% | 8.0% | 4.2%[46.1 µM] | 1.2%
Cc1ccc(/C(N)=N/OC(=O)C(C)c2ccc([N+](=O)[O-])cc2)cc1 (stereo not given) | -1.5 | x | x | -4.4% | x | x
